Active and inactive are the calls of the source.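 The calls were made as follows: active = fitted AC50 no higher than ten times the top tested dose (cut at about 90 µM in these data); inconclusive = flat curve with 30 to 70% signal loss, or bad fit; inactive = AC50 beyond ten times the top dose.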

A word on the AC50: it is the concentration giving half of the maximal activity seen.

The assay is described as follows: TruHit bead signal quenchers or artefacts – biochemical, TruHit kit, artefact control, dose response (AID 1259339). The conditions noted are these: TruHit alphaLISA kit signal interference counterscreen; series mostly up to 80 µM. (In Alpha technology, singlet oxygen from a donor bead excites a nearby acceptor bead.)
With `O=C(Nc1nc(-c2nc3ccccc3s2)cs1)c1ccco1`, the AC50 result is “inactive”.
The entry for `C=CCNc1ncnc2c1CCN(C(=O)c1ccc(CSC)o1)CC2` is “inactive”; for `C=CC(=O)N1CCCC2(CCN(CCN3CCCC3)C2=O)C1` (centres undefined) it is “inactive”.
`Cc1cccc(Nc2nc(C(=O)Nc3cc(F)ccc3F)nc3ccccc23)c1`: the AC50 result was “inactive”.
As to `Cc1ccc(N2C(=O)c3ccccc3C2C(=O)c2ccc(O)cc2O)cc1` (centres undefined), the AC50 entry is “inactive”.
The same measure for `O=[N+]([O-])c1cccc(-c2nnc3ccc4ccccc4n23)c1`: “inactive”; for `C[C@H](CO)N1C[C@H](C)[C@@H](CN(C)CC2CCCCC2)OCCCC[C@H](C)Oc2ccc(NS(=O)(=O)c3ccc(F)cc3)cc2C1=O`: “inactive”.
As for `O=C(NCCc1ccco1)c1ccc(OCc2cn3ccccc3n2)cc1`, the AC50 result was “inactive”.
For `COc1ccc2nc(-c3ccco3)c(-c3ccco3)nc2c1`, the AC50 is 35.1 µM (active).
On to `NC(=O)C1(N2CCCCC2)CCN(c2ncc(NC(=O)c3ccc(F)cc3)cc2C(=O)O)CC1`, for which the AC50 result was “inactive”.
With `COc1c(C(=O)O)csc1Br`, the AC50 is 0.373 µM (active).
In the case of `Cc1cccc2nc(CSCc3ccco3)cn12`, the AC50 was 74.7 µM (active).
The figure for `O=C(Nc1nc(-c2ccco2)c(-c2ccco2)s1)c1ccc(F)cc1F` is 4.41 µM (active).
As to `O=C(COC(=O)CCC(=O)c1cccs1)NCc1ccco1`, the AC50 result was “inactive”.
In the case of `CCCc1oc(C(=O)O)cc1CN`, the AC50 entry was “inactive”.
Regarding `COc1ccc(-n2c(C)c3c(OC)cccc(=O)c3c2C)cc1`, the AC50 was 22.1 µM (active).
The same measure for `NC(=O)C1(N2CCCCC2)CCN(c2ccc(NC(=O)c3ccccc3F)cc2C(=O)O)CC1`: “inactive”.
The same measure for `Cc1ccc(-c2cc(C(=O)NCc3ccco3)c3ccccc3n2)o1`: 64.5 µM (active); for `CCc1nccn1CCC(=O)N1C[C@H](CO)C[C@H](CN2CCCC2)C1`: “inactive”.

Values taken from PubChem BioAssay AID1259339 (Broad Institute, 2017).
